According to PubChem BioAssay:
Calls of active or inactive are those of the source.

How the values were obtained:
[1] = optical density shifts of acrAB sulA E. coli – strain DRC41, OD650, 48 h, E. coli filamentation inducer project, primary screen (AID 1152); settings: higher = more signal, called active from +8 up or from −8 down;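 note: E. coli MC1000 strain DRC41 lacking acrAB efflux pump and sulA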
[2] = probe aLefty1 binding on compound microarray – biochemical, small-molecule microarray, 635/667 nm fluorescence, primary screen (AID 1153); settings: higher = more signal;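 note: score merges spot fluorescence with signal-to-noise ratio from the scanned slide images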
[3] = plasmodial surface anion channel blockers, osmotic lysis – cell-based, P. falciparum Indochina, OD700, 1 h, primary screen (AID 1154); settings: P. falciparum Indochina infected RBC osmotic lysis, higher = more signal, called active from +8 up or from −8 down
[4] = plasmodial surface anion channel blockers, osmotic lysis – cell-based, P. falciparum Indochina, OD700, 2 h, primary screen (AID 1155);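 note: lysis reports solute entry through the parasite surface anion channel PSAC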; settings: P. falciparum Indochina infected erythrocytes, higher = more signal, called active from +8 up or from −8 down
[5] = changes in parasitized red cell lysis, either direction – P. falciparum Indochina, OD700, 3 h, PSAC antagonist project, primary screen (AID 1156); settings: P. falciparum-infected erythrocytes, osmotic lysis, higher = more signal, called active from +8 up or from −8 down
[6] = plasmodial surface anion channel blockers, osmotic lysis – cell-based, P. falciparum Indochina, OD700, 18 h, primary screen (AID 1157); settings: P. falciparum Indochina infected erythrocytes, osmotic lysis OD700, 18 h; higher = more signal, called active from +8 up or from −8 down
[7] = S6 kinase pathway phospho-S6 level changes – cell-based, A549, cytoblot, luminescence, serum-stimulated, primary screen (AID 1158); settings: 5 h, higher = more signal;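 note: serum-stimulated A549 lung adenocarcinoma cells; signal is phosphorylated S6 detected by cytoblot immunostaining with HRP secondary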
[8] = target: NADPH oxidase 2 (Homo sapiens) (UniProt P04839); test: compounds shifting NOX2 Amplex Red fluorescence – cell-based, HEK293-NOX2, PMA-stimulated, NOX inhibitor project, primary screen (AID 1159); settings: 45 min, higher = more signal, called active from +8 up or from −8 down; note: test concentration not given here
Sequence of NADPH oxidase 2 (Homo sapiens) (P04839 whole entry, looked up): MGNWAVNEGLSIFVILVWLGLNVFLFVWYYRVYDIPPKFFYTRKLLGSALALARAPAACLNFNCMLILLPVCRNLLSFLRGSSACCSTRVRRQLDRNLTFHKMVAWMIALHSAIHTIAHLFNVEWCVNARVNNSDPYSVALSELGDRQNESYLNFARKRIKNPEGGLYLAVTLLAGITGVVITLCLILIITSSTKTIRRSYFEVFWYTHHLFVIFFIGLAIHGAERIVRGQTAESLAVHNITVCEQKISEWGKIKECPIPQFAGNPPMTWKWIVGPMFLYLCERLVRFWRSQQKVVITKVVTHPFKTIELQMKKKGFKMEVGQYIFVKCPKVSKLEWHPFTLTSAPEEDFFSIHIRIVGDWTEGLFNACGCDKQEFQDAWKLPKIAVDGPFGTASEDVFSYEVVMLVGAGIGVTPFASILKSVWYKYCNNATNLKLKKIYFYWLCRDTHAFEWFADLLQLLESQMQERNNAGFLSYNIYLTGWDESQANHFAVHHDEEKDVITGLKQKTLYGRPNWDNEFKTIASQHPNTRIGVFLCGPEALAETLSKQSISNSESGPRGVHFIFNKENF

[9] = target: NADPH oxidase 4 (Homo sapiens) (UniProt Q9NPH5); test: compounds shifting NOX4 Amplex Red fluorescence – cell-based, HEK293-NOX4, tetracycline-induced, NOX inhibitor project, primary screen (AID 1160); settings: HEK293-NOX4, Amplex Red H2O2 fluorescence, 45 min; higher = more signal, called active from +8 up or from −8 down
Sequence of NADPH oxidase 4 (Homo sapiens) (Q9NPH5 whole entry, looked up): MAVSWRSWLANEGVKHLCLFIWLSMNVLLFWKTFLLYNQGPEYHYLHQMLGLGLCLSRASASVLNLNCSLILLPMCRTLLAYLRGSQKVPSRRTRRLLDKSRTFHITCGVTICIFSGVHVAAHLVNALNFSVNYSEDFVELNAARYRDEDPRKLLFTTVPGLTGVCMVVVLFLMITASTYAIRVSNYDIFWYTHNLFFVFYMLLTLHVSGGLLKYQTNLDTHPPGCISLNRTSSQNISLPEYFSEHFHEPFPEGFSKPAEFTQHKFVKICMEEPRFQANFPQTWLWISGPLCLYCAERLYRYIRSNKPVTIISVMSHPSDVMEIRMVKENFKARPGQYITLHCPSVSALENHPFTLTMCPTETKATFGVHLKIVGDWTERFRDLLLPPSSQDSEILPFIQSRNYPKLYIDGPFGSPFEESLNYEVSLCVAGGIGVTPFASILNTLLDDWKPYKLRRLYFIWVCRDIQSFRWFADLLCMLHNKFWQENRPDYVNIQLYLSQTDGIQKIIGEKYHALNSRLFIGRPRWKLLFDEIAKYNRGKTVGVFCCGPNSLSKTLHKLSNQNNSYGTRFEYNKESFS

[10] = target: NADPH oxidase 5 (Homo sapiens) (UniProt Q96PH1); test: compounds shifting NOX5 Amplex Red fluorescence – cell-based, HEK293-NOX5, NOX inhibitor project, primary screen (AID 1161); settings: HEK293-NOX5, ionomycin, 45 min, higher = more signal
Sequence of NADPH oxidase 5 (Homo sapiens) (Q96PH1 whole entry, looked up): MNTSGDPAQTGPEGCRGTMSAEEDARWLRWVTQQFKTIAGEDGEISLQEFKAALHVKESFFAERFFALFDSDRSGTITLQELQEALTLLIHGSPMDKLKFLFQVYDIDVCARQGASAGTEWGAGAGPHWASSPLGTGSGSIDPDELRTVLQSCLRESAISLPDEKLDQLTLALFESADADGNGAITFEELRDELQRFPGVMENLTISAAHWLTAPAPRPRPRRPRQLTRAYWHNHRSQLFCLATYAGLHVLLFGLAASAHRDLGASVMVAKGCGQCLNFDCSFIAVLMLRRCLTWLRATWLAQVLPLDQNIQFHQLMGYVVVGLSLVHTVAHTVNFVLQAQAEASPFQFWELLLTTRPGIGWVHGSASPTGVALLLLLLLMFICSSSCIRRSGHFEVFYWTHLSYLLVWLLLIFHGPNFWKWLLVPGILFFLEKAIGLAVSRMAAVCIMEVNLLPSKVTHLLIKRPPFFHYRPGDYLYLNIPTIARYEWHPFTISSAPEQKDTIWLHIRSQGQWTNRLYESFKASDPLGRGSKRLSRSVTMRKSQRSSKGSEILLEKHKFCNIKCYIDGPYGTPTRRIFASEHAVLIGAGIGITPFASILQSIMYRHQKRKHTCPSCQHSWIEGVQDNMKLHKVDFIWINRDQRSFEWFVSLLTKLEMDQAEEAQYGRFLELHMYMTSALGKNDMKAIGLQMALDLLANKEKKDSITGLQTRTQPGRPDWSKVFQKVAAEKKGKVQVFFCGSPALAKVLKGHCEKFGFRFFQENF

Structure (SMILES) | z-score [1] | composite z-score [2] | z-score [3] | z-score [4] | z-score [5] | z-score [6] | z-score [7] | z-score [8] | z-score [9] | z-score [10]
COCCOC(=O)N1C(=O)[C@@]2(c3cc(C#CC4(O)CCCCCC4)ccc31)[C@H](C(=O)N1CCc3cc(OC)c(OC)cc3C1)[C@H]1C(=O)O[C@H](c3ccccc3)[C@H](c3ccccc3)N1[C@@H]2c1ccccc1OCCO | 0.803 (inactive) | 0.496 | 1.39 (inactive) | 1.15 (inactive) | 0.496 (inactive) | 0.655 (inactive) | -0.0095 | 2.73 (inactive) | -0.879 (inactive) | 0.554
COCCOC(=O)N1C(=O)[C@@]2(c3ccccc31)[C@H](c1ccccc1OCCO)N1[C@H](c3ccccc3)[C@H](c3ccccc3)OC(=O)[C@H]1[C@@H]2C(=O)N1CCc2cc(OC)c(OC)cc2C1 | 0.0509 (inactive) | 0.433 | 2.79 (inactive) | 1.2 (inactive) | 1.68 (inactive) | 0.654 (inactive) | 0.0753 | 1.15 (inactive) | 0.39 (inactive) | -0.157
C#CCOC(=O)N[C@H](C=CCCCC)c1ccccc1 | -0.288 (inactive) | 0.289 | 0.801 (inactive) | 0.852 (inactive) | 0.599 (inactive) | 0.715 (inactive) | -0.469 | 0.877 (inactive) | -0.194 (inactive) | -0.212
COCCOC(=O)N1C(=O)[C@@]2(c3cc(C#Cc4ccc(OC)cc4)ccc31)[C@H](c1ccc(OCCO)cc1)N1[C@H](c3ccccc3)[C@H](c3ccccc3)OC(=O)[C@H]1[C@@H]2C(N)=O | 0.629 (inactive) | 0.291 | 5.54 (inactive) | 2.19 (inactive) | 0.528 (inactive) | 0.924 (inactive) | -0.141 | 1.49 (inactive) | 1.03 (inactive) | 1.85
Cc1ccc(C(C)CC(O)C2C=CC3C(=O)N(Cc4ccccc4)C(=O)C3N2n2cnnc2)o1 (stereo not given) | -1.44 (inactive) | 1.21 | 2.31 (inactive) | 0.793 (inactive) | 0.809 (inactive) | 0.709 (inactive) | -0.63 | -0.168 (inactive) | -1.78 (inactive) | -2.17
COc1ccc(C(=O)Nc2ccc(CN3C(=O)[C@]4(O[C@H](CCn5cc([C@H](O)c6ccccc6)nn5)[C@@H]([Si](C)(C)c5ccc(OC)cc5)[C@@H]4C)c4ccccc43)cc2)cc1 | -0.372 (inactive) | 0.193 | 3.29 (inactive) | 1.02 (inactive) | 0.741 (inactive) | 1.26 (inactive) | 0.319 | 0.753 (inactive) | 0.206 (inactive) | 2.27
C[C@H]1ON(c2ccccc2)[C@@H](c2ccccc2)[C@@H]1C(=O)N1C(=O)OC[C@@H]1c1ccccc1 | 0.319 (inactive) | -0.0141 | 1.66 (inactive) | 0.895 (inactive) | -0.372 (inactive) | 0.28 (inactive) | 0.238 | 0.198 (inactive) | -0.28 (inactive) | -0.654
Cc1ccc(F)cc1S(=O)(=O)N[C@@H]1CCN(C(=O)c2ccc(OC(C)C)cc2)C1 | 0.295 (inactive) | -0.0973 | 2.54 (inactive) | 1.02 (inactive) | 0.79 (inactive) | 0.427 (inactive) | -0.102 | -0.471 (inactive) | -0.0285 (inactive) | -0.257
[N-]=[N+]=NCc1ccccc1C[C@@]1(C(=O)NCCN2CCOCC2)N=C(c2ccc(OCCCO)cc2)O[C@@H]1c1ccccc1CN=[N+]=[N-] | 0.648 (inactive) | 0.565 | 26.4 (active) | 13.7 (active) | 1.2 (inactive) | 2.26 (inactive) | -0.213 | 0.528 (inactive) | 0.116 (inactive) | 2.24
C=CCC(OC(C)=O)[C@@H]1[C@@H](N(Cc2ccc(-c3ccccc3)cc2)C(=O)c2cccc3ccccc23)c2cc(OCCCO)ccc2N1C(=O)c1ccc2ccccc2n1 (stereo not given in full) | 0.214 (inactive) | 0.123 | 1.01 (inactive) | 0.569 (inactive) | -0.745 (inactive) | 0.357 (inactive) | 0.332 | 0.772 (inactive) | -0.294 (inactive) | -3.7
COc1ccc(C#Cc2ccc3c(c2)[C@]2(C(=O)N3)[C@H](C(N)=O)[C@H]3C(=O)O[C@H](c4ccccc4)[C@H](c4ccccc4)N3[C@@H]2c2ccc(O)cc2)cc1 | -0.203 (inactive) | -0.131 | 3.46 (inactive) | 1.63 (inactive) | 0.0128 (inactive) | 1.23 (inactive) | 0.0535 | 0.945 (inactive) | 0.346 (inactive) | -1.04
CCCC=C(CCC)[C@@H](NS(=O)(=O)c1ccccc1)c1ccc(C(F)(F)F)cc1 | -1.51 (inactive) | 0.775 | 4.38 (inactive) | 1.07 (inactive) | 0.482 (inactive) | 0.983 (inactive) | -0.0787 | -0.818 (inactive) | -1.19 (inactive) | 2.67
CCOC(=O)C[C@H]1[C@H](OC(=O)Cc2ccc3c(c2)OCO3)[C@@H](NC(=O)c2ccccc2)c2cc(OCCCO)ccc2N1C(=O)c1ccc2ccccc2n1 | 2.15 (inactive) | 0.031 | 6.69 (inactive) | -0.0918 (inactive) | -1.04 (inactive) | -1.23 (inactive) | 0.873 | -0.357 (inactive) | 1.16 (inactive) | 0.27
